MEX-5 binding: MEX-5 zinc finger RNA-binding disruptors – biochemical, C. elegans, fluorescence polarization, MLPCN library, primary screen; Zinc finger protein mex-5 (Caenorhabditis elegans), Q9XUB2; MEX-5/FITC-TCR2 RNA binding; active compounds read low; activity score (negative = inhibition of binding), % at 10 µM; hit rate 0.38% among 300,000;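 active = inhibition past about -25% in most replicates, and total fluorescence under double the plate's negative control median, limit read from the data; inconclusive = replicates evenly split on the limit, or fluorescence at least double controls; inactive = too little inhibition in most replicates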
GLD-1 RNA inh: GLD-1/TGE RNA complex disruptors, primary screen, biochemical, fluorescence polarization | purified GLD-1 + fluorescein TGE RNA | hit rate 0.44% among 320,000 | inhibition, % at 5.96 µM;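 active = percent inhibition above a per-plate cutoff, the plate mean of test compounds plus 3 SD, cut at about 30% in these data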
Bcl-xL primary: inhibitors of human Bcl-xL, primary screen, biochemical, fluorescence polarization, HTS; Bcl-2-like protein 1 (Homo sapiens), Q07817; hit rate 0.7% among 320,000; GST-Bcl-xL / FITC-Bim BH3 peptide fluorescence polarization; AID 2129, 2009; inhibition, % at 10.9 µM;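 active = inhibition above the mean of all tested compounds plus 3 SD, cutoff set per campaign, cut at about 30% in these data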;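 note: inhibitors lower millipolarization by displacing the labeled peptide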
MCL1-BIM inh: inhibitors of MCL1 binding to BIM-BH3, primary screen, biochemical, fluorescence polarization. inhibition, % at 10.9 µM. Induced myeloid leukemia cell differentiation protein Mcl-1 (Homo sapiens), Q07820. GST-MCL1 / FITC-Bim-BH3 fluorescence polarization. hit rate 0.68% among 320,000;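 active = inhibition above the mean inhibition of all tested compounds plus 3 SD, set per campaign, cut at about 40% in these data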;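 note: higher means more loss of mP so more displacement of Bim peptide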
Target sequence (Q07820 whole entry, looked up): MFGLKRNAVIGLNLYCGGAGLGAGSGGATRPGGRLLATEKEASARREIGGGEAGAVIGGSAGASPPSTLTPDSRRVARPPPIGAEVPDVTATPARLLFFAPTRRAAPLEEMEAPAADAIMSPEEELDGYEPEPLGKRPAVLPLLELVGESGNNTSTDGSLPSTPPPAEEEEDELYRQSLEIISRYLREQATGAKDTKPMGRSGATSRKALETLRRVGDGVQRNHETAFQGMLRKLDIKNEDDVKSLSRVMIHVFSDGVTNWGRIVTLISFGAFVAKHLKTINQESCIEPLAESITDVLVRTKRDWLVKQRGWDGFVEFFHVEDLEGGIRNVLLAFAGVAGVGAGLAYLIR
E coli Lon inh: inhibitors of E. coli Lon protease, primary screen, biochemical, fluorescence polarization; hit rate 0.42% among 360,000; inhibition, % at 7.94 µM; AID 602123, 2011; P0A9M0; purified E. coli Lon protease; in the data active = inhibition above about 13%, passing the limit was not always enough
eLon confirm: E. coli Lon protease inhibitor retest, confirmation, biochemical, fluorescence polarization | shares compounds with E coli Lon inh | purified E. coli Lon | inhibition, % at 7.94 µM | hit rate 31% among 1,400 | AID 602230, 2012; in the data active = inhibition above about 16%
Numbers stand for hits; 0 = inactive; ? = inconclusive; - = no result shown; + = active, no number. Compounds with a hit are over-represented: about 1.4% of the library has one in this group of screens.

SMILES	MEX-5 binding	GLD-1 RNA inh	Bcl-xL primary	MCL1-BIM inh	E coli Lon inh	eLon confirm
Cc1cccnc1CNC(=O)C1(C)CCCN1CC(C)C (stereo unspecified)	-	-	-	-	0	-
COc1cccc(-c2nnn(CC(=O)N(C3CCCCC3)C3CCS(=O)(=O)C3)n2)c1 (stereo unspecified)	-	-	-	-	0	-
CCOC(=O)[C@]12CCCC=C1N(Cc1ccc(Cl)cc1Cl)C(=O)[C@H](CC(=O)NCCC(C)C)C2	-	-	-	-	0	-
O=C1C(N2CCOCC2)=Cc2cccc3cccc1c23	-	-	-	-	186	195
Cc1ccc(N(CC(=O)NC2CCCC2)C(=O)CNC(=O)c2cccs2)cc1C	0	0	0	0	18.9	0
O=C1c2cccc3c([N+](=O)[O-])ccc(c23)C(=O)N1c1ccccn1	0	0	0	0	27	20
CC(C)(C)OC(=O)N(CCc1ccccc1)Cc1ccc(OCc2cccc(NC(=O)/C=C/c3ccccc3)c2)cc1	-	-	-	-	15	0
Cc1c(C2Nc3ccccc3NC3=C2C(=O)CC(C)(C)C3)cnn1C (stereo unspecified)	0	0	0	0	143.7	0
Cc1[nH]n(-c2ccccc2)c(=O)c1/C=N/NC(=O)c1ccccc1F	0	0	0	0	21	0
CCOC(=O)c1cc2c(ccn2C)n1CC(=O)N1CCC(Cc2ccccc2)CC1	0	0	0	0	20	0
Cc1cccc(Nc2nc(N)nc(CN3CCN(Cc4ccc5c(c4)OCO5)CC3)n2)c1	0	0	0	0	19	0
O=C1C=C(N2CCOCC2)c2ccccc2C1=O	0	0	0	0	0	-
COc1ccc(CC(=O)Nc2cc(Cl)ccc2C(=O)O)cc1	0	0	0	0	0	-
Cc1ccc(S(=O)(=O)N2C[C@H]3C(=O)C[C@@H](c4cccc(Cl)c4)N(S(=O)(=O)c4ccc(C)cc4)[C@H]3C[C@H]2c2cccc(Cl)c2)cc1	-	-	-	-	0	-
O=CNCCCc1nc2ccccc2n1CCc1ccccc1	0	-	-	-	18	0
Cn1c(-c2ccc([N+](=O)[O-])cc2)nc2ccccc21	0	0	0	0	0	-
CNc1ccc(-c2cccc(C#N)c2)cn1	-	-	-	-	0	-
CN(C)c1ccccc1-c1cc(NC=O)c2ncc(-c3cccc(C(F)(F)F)c3)n2c1	-	-	-	-	+	+
CC1=C(C(=O)N(C(C)C)C(C)C)CC(CC(=O)NCCCCc2ccccc2)C(=O)N1Cc1ccc(F)cc1 (stereo unspecified)	-	-	-	-	0	-
Oc1ccc(N2Cc3ccccc3C2)cc1	0	0	0	0	37	0
CCCCCCN1C[C@@H](n2cc(-c3ccc(F)cc3)nn2)[C@H](O)C[C@@H]1c1ccc(Cl)cc1	-	-	-	-	0	-
O=C(O)c1ccc(N=Nc2c(O)[nH]c3ccc(Br)cc23)cc1	0	0	0	0	0	-
C=CCOc1ccc(C2C(C(=O)c3ccco3)=C(O)C(=O)N2CCCN(CC)CC)cc1 (stereo unspecified)	0	0	0	0	0	-
COc1ccc2nc(N3CCC(C)CC3)c(C#N)cc2c1	0	0	0	0	15	23
N#Cc1ccccc1OCCN1C(=O)c2ccccc2C1=O	0	0	0	0	0	-
SMILES	MEX-5 binding	GLD-1 RNA inh	Bcl-xL primary	MCL1-BIM inh	E coli Lon inh	eLon confirm
CC1(C(=O)NS(=O)(=O)c2cccc(Cl)c2)CCN1C(=O)Cc1ccsc1 (stereo unspecified)	-	-	-	-	0	-
CCN1C(=O)/C(=C2/C=Cc3cc(C)ccc3N2CC)N(C)C1=S	0	0	0	0	0	-
O=C(NCC(c1ccc(F)cc1)N1CCOCC1)c1nn(-c2ccccc2)c(=O)c2ccccc12 (stereo unspecified)	-	0	0	0	0	-
CCCNS(=O)(=O)c1ccc2c(c1)n(C)c(=O)n2C	0	0	0	0	16.2	0
O=C(Nc1ccc(Cl)c(Cl)c1)c1ccc(Cn2c(=O)[nH]c3ccsc3c2=O)cc1	0	0	0	0	27	0
Cc1ccc(C(=O)CSc2ncn[nH]2)cc1	0	0	0	0	0	-
Cc1ccc(-n2nc3c(=O)n(CC(=O)NCCc4ccco4)nc(C)c3c2C)cc1	0	0	0	0	36	0

Screening results as filed in PubChem BioAssay.
